# Reference: PubChem BioAssay
# Calls of active or inactive are those of the source.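 Rule for the calls, unless noted: active = fluorescence slope higher than the sample average by over 3 SD (cut at about -0.22 in these data, passing the limit was not always enough); inactive = the rest.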
# Experiments:
# [1] = inhibitors of TNFa-induced NFkB p65 translocation, primary screen, imaging, HUVEC, MLSMR starter and 10KST1 sets (AID 438;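 active = inhibition above 20% together with a positive visual image hit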;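 note: compound added about 3h40 before a 20 min TNFalpha stimulation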;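 for inhibition: signal is the nuclear over cytoplasmic p65 intensity ratio per well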); conditions: HUVEC TNFa-induced p65 nuclear translocation; cell count: measured here: nuclei count (cytotoxicity indicator), at 2.08 µM; inhibition: at 2 µM, stronger effect = higher value, 0% TNFa-plus-vehicle, 100% no-TNFa wells
# [2] = reduction of polyQ htt aggregates in cells – imaging, exon1htt(103Q)mCFP cells, high-content imaging, primary screen (AID 483;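 active = visual image review flags a hit and inhibition of aggregation exceeds 20%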;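 note: compound exposure lasted 3 days before fixation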;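 for nuclei count: percent of the per-plate median nuclei count of sample wells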); conditions: exon1htt(103Q)mCFP cell line, aggregate imaging, at 2 µM; inhibition of aggregation: stronger effect = higher value; nuclei count: measured here: cell count, toxicity
# [3] = endothelial E-selectin expression blockers – imaging, HUVEC, immunofluorescence, MLSMR starter and 10KST1 sets, primary screen (AID 487;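 active = visually confirmed hit in the image check and inhibition above 20%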;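 for inhibition: signal is fraction of cell area covered by stained E-selectin grains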;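 for nuclei count: 100% = median nuclei count of all wells on the same plate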); conditions: HUVEC TNFalpha-induced E-selectin immunofluorescence imaging, at 2 µM; inhibition: stronger effect = higher value; nuclei count: measured here: cell number, toxicity
# [4] = molecular target: Voltage-gated potassium channel subunit beta-2 (Rattus norvegicus) (UniProt P62483); experiment: inhibitors of rat Kvbeta2 reductase activity – biochemical, NADPH fluorescence, primary screen (AID 622); conditions: recombinant KvBeta, 4-cyanobenzaldehyde reduction, at 10 µM, stronger effect = higher value;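 note: slope of raw intensity against log time taken from 70 to 1610 s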
# [5] = molecular target: Voltage-gated potassium channel subunit beta-2 (Rattus norvegicus) (UniProt P62483); experiment: enhancers of rat Kvbeta2 NADPH turnover – biochemical, NADPH fluorescence, primary screen (AID 623;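 active = NADPH fluorescence slope more negative than the mean of all samples by about 3 SD, 99.7% confidence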;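 note: fluorescence intensity change per second fitted from 20 to 320 s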); conditions: Recombinant KvBeta, NADPH fluorescence decrease slope, 10 min; at 10 µM; stronger effect = lower value
# [6] = molecular target: Alpha-2C adrenergic receptor (Homo sapiens) (UniProt P18825); experiment: compounds altering alpha2C-coupled GIRK flux – cell-based, HEK293 alpha2C/GIRK1/2, thallium flux, primary screen (AID 624;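 active = fluorescence slope after compound addition differing from the mean of all screened samples at 99.7% confidence, in either direction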;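 note: slope of fluorescence ratio to pre-addition baseline per second over 15 to 24 s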); conditions: thallium flux BTC fluorescence, at 10 µM, actives lie on both sides
# [7] = blockers of RIG-like receptor reporter activation – cell-based, Sendai virus stimulus, luciferase, 10K MLSCN set, TLR/RLR signaling modifier project, primary screen (AID 602276;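 active = inhibition at or above 50% at 10 µM; inactive = inhibition below 50%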;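 note: firefly luciferase from ISG56 promoter only with Renilla not read in this screen; 0% = Sendai virus plus DMSO and 100% = medium plus DMSO without virus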); conditions: HEK293 RL24 IRF3 luciferase reporter, at 10 µM, stronger effect = higher value
# [8] = TLR3 IRF3 reporter activation blockers – cell-based, poly I:C stimulus, luciferase, 10K MLSCN set, primary screen (AID 602277;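 active = inhibition of the reporter signal at or above 50%; inactive = inhibition below 50%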); conditions: HEK293-TLR3 RL24 IRF3 luciferase reporter, at 10 µM, stronger effect = higher value
# Chain of Voltage-gated potassium channel subunit beta-2 (Rattus norvegicus) (P62483 whole entry, looked up): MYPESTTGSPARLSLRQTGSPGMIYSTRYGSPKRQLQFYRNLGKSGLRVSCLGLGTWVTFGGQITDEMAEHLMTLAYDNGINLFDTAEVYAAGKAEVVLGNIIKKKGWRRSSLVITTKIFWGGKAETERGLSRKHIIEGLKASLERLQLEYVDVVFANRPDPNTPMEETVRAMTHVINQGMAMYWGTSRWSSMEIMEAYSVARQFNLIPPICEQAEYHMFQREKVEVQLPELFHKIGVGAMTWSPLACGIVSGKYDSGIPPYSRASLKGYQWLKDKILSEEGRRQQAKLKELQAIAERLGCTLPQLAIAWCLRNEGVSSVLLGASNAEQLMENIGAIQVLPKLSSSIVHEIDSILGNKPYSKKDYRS
# Chain of Alpha-2C adrenergic receptor (Homo sapiens) (P18825 whole entry, looked up): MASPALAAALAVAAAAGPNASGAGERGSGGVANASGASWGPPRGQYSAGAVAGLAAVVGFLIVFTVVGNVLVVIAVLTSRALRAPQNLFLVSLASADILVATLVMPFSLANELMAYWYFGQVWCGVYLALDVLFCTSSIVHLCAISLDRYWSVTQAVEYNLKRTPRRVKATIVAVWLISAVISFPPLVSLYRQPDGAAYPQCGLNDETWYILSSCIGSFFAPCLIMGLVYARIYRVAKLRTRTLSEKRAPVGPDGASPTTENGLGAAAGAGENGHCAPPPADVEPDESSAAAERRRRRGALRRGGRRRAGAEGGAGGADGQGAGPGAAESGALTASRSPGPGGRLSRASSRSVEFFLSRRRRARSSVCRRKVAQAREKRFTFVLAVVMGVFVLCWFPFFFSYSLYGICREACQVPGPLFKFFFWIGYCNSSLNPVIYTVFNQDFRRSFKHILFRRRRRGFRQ
SMILES,cell count [1],inhibition [1],inhibition of aggregation [2],nuclei count [2] [%],inhibition [3],nuclei count [3] [%],fluorescence slope [4],NADPH fluorescence slope [5],slope [6],inhibition [7],inhibition [8]
CCOCCCNC(=O)Cn1cc2c(n1)CCCCC2,486,-2.3% (inactive),19.4% (inactive),88.9,-25.4% (inactive),109,-0.605 (inactive),-1.2e-05 (inactive),0.00693 (inactive),3.75% (inactive),19.9% (inactive)
COc1cccc(-n2nc(C(=O)Nc3ccc4c(c3)OCO4)c3ccccc3c2=O)c1,741,1.6% (inactive),-5.9% (inactive),98.3,-27% (inactive),118,-0.601 (inactive),-3.9e-05 (inactive),0.0101 (inactive),3.08% (inactive),-20.2% (inactive)
c1ccc(Cn2nnc3c(N4CCCCCC4)ncnc32)cc1,525,-4.2% (inactive),35.8% (inactive),76.5,-63.4% (inactive),95.6,-0.55 (inactive),-2.5e-05 (inactive),0.0062 (inactive),-20.2% (inactive),-76.6% (inactive)
CCC(=O)N(CCCN(C)C)c1nc(-c2cc(OC)ccc2OC)cs1,392,7.8% (inactive),-4.4% (inactive),106,-14.7% (inactive),116,-0.623 (inactive),-6.2e-05 (inactive),0.00293 (inactive),19.4% (inactive),27% (inactive)
CCSc1ccccc1C(=O)Nc1cccc(OC)c1,421,0.8% (inactive),-0.9% (inactive),112,-1.4% (inactive),75,-0.539 (inactive),-8.4e-05 (inactive),0.00513 (inactive),-8.73% (inactive),-15.7% (inactive)
O=C(Nc1nnc(COc2ccc(F)cc2)s1)c1cccs1,585,7.2% (inactive),3.9% (inactive),126,-42.4% (inactive),104,-0.52 (inactive),-2.5e-05 (inactive),0.0053 (inactive),12.6% (inactive),6.8% (inactive)
O=C(Nc1ncc2c(n1)CC(c1ccccc1)CC2=O)c1ccco1 (stereo unspecified),572,-8.6% (inactive),-5.3% (inactive),99.5,-3.8% (inactive),86,-0.534 (inactive),-5.7e-06 (inactive),0.00546 (inactive),9.1% (inactive),9.67% (inactive)
Cc1nn(S(=O)(=O)N2CCCCC2)c(C)c1Br,335,4% (inactive),10.9% (inactive),101,-93.4% (inactive),119,-0.291 (inactive),-1.5e-05 (inactive),0.00571 (inactive),1.73% (inactive),17.2% (inactive)
C=CCSc1nc(N)c(C(=O)Nc2ccccc2C)cc1C(N)=O,775,1.4% (inactive),15.6% (inactive),96.4,-142% (inactive),124,-0.46 (inactive),1.4e-05 (inactive),0.00326 (inactive),-4.85% (inactive),24.2% (inactive)
CCOC(=O)CSc1nnc(-c2ccc(NS(=O)(=O)c3ccc(C)cc3)cc2)o1,813,-6.7% (inactive),-0.7% (inactive),98.9,-37.7% (inactive),108,-0.433 (inactive),-4.4e-05 (inactive),0.00389 (inactive),8.31% (inactive),29.4% (inactive)
COc1ccc(OCC(=O)N2CCN(C(=O)Cc3ccccc3)CC2)cc1,616,-22.3% (inactive),-1.4% (inactive),106,-14.3% (inactive),101,-0.517 (inactive),-4.7e-05 (inactive),0.00449 (inactive),-10.1% (inactive),-7.66% (inactive)
COc1ccc2nc(NC(=O)C3CCCN(S(=O)(=O)c4cccc5nsnc45)C3)sc2c1 (stereo unspecified),607,-3.9% (inactive),-14% (inactive),113,2% (inactive),122,-0.455 (inactive),3.3e-05 (inactive),0.00595 (inactive),-3.68% (inactive),-37.1% (inactive)
O=C1CCCC2=C1C(c1cccs1)n1nc(SCc3ccccc3F)nc1N2 (stereo unspecified),694,8.6% (inactive),16.5% (inactive),109,-30.7% (inactive),79.7,-0.505 (inactive),3.2e-05 (inactive),0.00593 (inactive),-24.2% (inactive),-0.597% (inactive)
C=CCSC1=C(C#N)C(c2ccccc2Cl)CC(=O)N1 (stereo unspecified),407,-6.5% (inactive),28.2% (inactive),74.3,-59% (inactive),171,-0.561 (inactive),5.8e-06 (inactive),0.0048 (inactive),25.7% (inactive),14.1% (inactive)
COc1ccccc1-n1c(-c2cccnc2)n[nH]c1=S,204,-4.8% (inactive),17.2% (inactive),77,-123% (inactive),107,-0.598 (inactive),-4.1e-06 (inactive),0.0043 (inactive),-0.823% (inactive),-12.6% (inactive)
O=C(CN1CCCCCC1)OCCN=C1NS(=O)(=O)c2ccccc21,384,-1.9% (inactive),-3.1% (inactive),62.4,-187% (inactive),133,-0.599 (inactive),-6.1e-06 (inactive),0.00669 (inactive),9.82% (inactive),8.03% (inactive)
CCN(CCCNC(=O)COc1cc(=O)n(CC)c2ccccc12)c1ccccc1,377,0.6% (inactive),1.3% (inactive),104,13.8% (inactive),96.1,-0.501 (inactive),-4e-05 (inactive),0.00565 (inactive),5.07% (inactive),7.25% (inactive)
O=C(c1ccco1)N1CCN(S(=O)(=O)c2ccc(Oc3ccccc3)cc2)CC1,243,22.6% (inactive),-4.9% (inactive),77.4,-81.4% (inactive),111,-0.519 (inactive),2.5e-06 (inactive),0.00632 (inactive),5.47% (inactive),-52.2% (inactive)
COc1cc2c(=O)nc3n(c2cc1OC)C(c1ccccc1)N=C(N)N3 (stereo unspecified),398,-11.9% (inactive),17.7% (inactive),86.3,0.3% (inactive),98.2,-0.312 (inactive),-2.8e-05 (inactive),0.00451 (inactive),17.6% (inactive),23.9% (inactive)
c1cc(CNc2ccc3c(c2)OCO3)ccn1,240,-3.9% (inactive),17.7% (inactive),83.7,-91.7% (inactive),112,-0.48 (inactive),-1.4e-05 (inactive),0.00585 (inactive),-9.22% (inactive),13.6% (inactive)
CC1(C)CC(=O)C(CC2=C(O)CC(C)(C)CC2=O)=C(O)C1,628,-6.7% (inactive),15.8% (inactive),90.9,-24.2% (inactive),112,-0.386 (inactive),-1.3e-05 (inactive),0.00397 (inactive),7.41% (inactive),23.2% (inactive)
O=S(=O)(c1cc(Cl)ccc1Br)N1CCOCC1,450,10.6% (inactive),-0.6% (inactive),90.7,-192% (inactive),133,-0.431 (inactive),-7.3e-05 (inactive),0.00323 (inactive),6.91% (inactive),35.8% (inactive)
O=C(OCC(=O)N1CCc2ccccc21)C1=COCCO1,341,-3.1% (inactive),8.9% (inactive),86.5,-37% (inactive),113,-0.633 (inactive),-7.8e-06 (inactive),0.00715 (inactive),-12.3% (inactive),-46.6% (inactive)
CC1CN(c2ccc(Oc3ccccc3)cc2)c2nc3c(c(=O)n(CC(N)=O)c(=O)n3C)n2C1 (stereo unspecified),706,-12.4% (inactive),4.2% (inactive),106,-15.8% (inactive),93.4,-0.546 (inactive),-6.5e-05 (inactive),0.00659 (inactive),9.73% (inactive),22.4% (inactive)
Cn1c(=O)[nH]c(=O)c2c1nc(CN1CCN(c3cccc(Cl)c3)CC1)n2CCc1ccccc1,683,-9.7% (inactive),6.6% (inactive),107,-90.8% (inactive),87.9,-0.587 (inactive),8.1e-06 (inactive),0.00654 (inactive),-13.9% (inactive),-0.338% (inactive)
O=S(=O)(c1cccc2nsnc12)N1CCN(c2ncccn2)CC1,573,-15.2% (inactive),5.1% (inactive),99.7,-93.3% (inactive),120,-0.408 (inactive),-4.2e-05 (inactive),0.00508 (inactive),12.7% (inactive),31.3% (inactive)
